# Source: PubChem (The Scripps Research Institute Molecular Screening Center)
# This is a sample that favours compounds with a hit; in the whole collection about 1.8% have one here.
# LYPLA2 counter: blocks human lysophospholipase 2, a PME1 counter-screen | O95372 | recombinant LYPLA2, FP-Rh probe fluorescence polarization | inhibition, % at 5.9 µM | actives 0.38% (n = 320,000) | AID 2177;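 active means inhibition above the screen-wide mean plus 3 SD, limit set per campaign, cut at about 26% in these data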;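 further: 0% = LYPLA2 with DMSO and 100% = wells lacking LYPLA2 enzyme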
# Target sequence (O95372 whole entry, looked up): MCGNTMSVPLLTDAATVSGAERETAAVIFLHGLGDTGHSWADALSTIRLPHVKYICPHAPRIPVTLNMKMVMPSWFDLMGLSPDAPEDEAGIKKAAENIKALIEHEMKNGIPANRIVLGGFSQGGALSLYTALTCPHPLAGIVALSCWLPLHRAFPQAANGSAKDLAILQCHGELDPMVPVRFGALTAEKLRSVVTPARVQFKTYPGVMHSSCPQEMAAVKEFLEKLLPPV
# PME-1 primary: blocks human protein phosphatase methylesterase 1. actives 0.53% (n = 320,000). Q9Y570. inhibition, % at 5.9 µM. recombinant PME-1, FP-Rh probe fluorescence polarization. AID 2130;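 active means inhibition above the campaign mean of all compounds plus 3 SD, cut at about 26% in these data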;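 further: competitive labeling of PME-1 active site by serine hydrolase directed probe; 0% = PME-1 with DMSO and 100% = wells lacking PME-1 enzyme; inhibitors block probe labeling so polarization falls and inhibition rises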
# PAD4 FP inh: inhibitors of human PAD4. recombinant PAD4, RCA probe fluorescence polarization. inhibition, % at 6.36 µM. actives 0.41% (n = 330,000). AID 485272;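 active means percent inhibition above a cutoff equal to the mean of all tested compounds plus 3 SD, cut at about 15% in these data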;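 further: 0% = PAD4 with RCA probe and DMSO and 100% = probe without PAD4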
# LYPLA1 counter: counter-screen for PME1 inhibitors: inhibitors of human LYPLA1; O75608; recombinant LYPLA1, FP-Rh probe fluorescence polarization; inhibition, % at 5.9 µM; actives 0.16% (n = 320,000);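 active means inhibition above the mean of all tested compounds plus 3 SD, set per campaign, cut at about 14% in these data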;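 further: inhibitors block serine hydrolase probe labeling of LYPLA1 so polarization falls; 0% = enzyme with DMSO and 100% = wells lacking LYPLA1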
# Target sequence (O75608 whole entry, looked up): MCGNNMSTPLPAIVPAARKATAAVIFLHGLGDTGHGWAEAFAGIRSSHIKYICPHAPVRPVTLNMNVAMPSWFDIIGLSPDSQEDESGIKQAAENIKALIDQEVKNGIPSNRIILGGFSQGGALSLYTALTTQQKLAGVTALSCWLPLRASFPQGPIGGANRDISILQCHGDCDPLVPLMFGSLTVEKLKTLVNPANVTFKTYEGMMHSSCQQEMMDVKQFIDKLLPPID
# Fam108B inh: counter-screen for RBBP9 inhibitors: inhibitors of mouse Fam108B; recombinant Fam108B, FP-Rh probe fluorescence polarization; inhibition, % at 9.51 µM; actives 0.33% (n = 300,000); AID 1947;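 active means inhibition above the screen mean inhibition plus 3 SD, computed separately per campaign, cut at about 18% in these data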;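 further: inhibitors lower polarization as less probe binds the enzyme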
# GSTO1 counter: blocks human GSTO1 in RBBP9 counter-screen | P78417 | inhibition, % at 5.96 µM | actives 1.1% (n = 300,000) | AID 1974 | recombinant GSTO1, activity-based probe fluorescence polarization;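 active means inhibition above the campaign mean inhibition plus 3 SD, cut at about 35% in these data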;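 further: 0% = GSTO1-1 with DMSO and 100% = wells lacking GSTO1-1 enzyme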
# Target sequence (P78417 whole entry, looked up): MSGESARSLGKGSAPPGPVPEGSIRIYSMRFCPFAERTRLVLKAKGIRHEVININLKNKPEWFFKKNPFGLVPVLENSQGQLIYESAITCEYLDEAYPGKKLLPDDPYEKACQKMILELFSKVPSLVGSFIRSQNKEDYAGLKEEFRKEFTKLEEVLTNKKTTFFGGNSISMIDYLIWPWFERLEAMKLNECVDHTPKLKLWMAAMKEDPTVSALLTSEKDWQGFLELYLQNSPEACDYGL
# PAD4 FP conf: confirmation of human PAD4 inhibitors; recombinant PAD4, RCA probe fluorescence polarization; inhibition, % at 6.36 µM; actives 28% (n = 1,200); shares compounds with PAD4 FP inh;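 active means mean inhibition across replicates above the hit cutoff set by the earlier primary screen, cut at about 15% in these data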;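 further: inhibitors block active-site labeling by the probe so polarization falls; 0% = PAD4 with probe and DMSO and 100% = probe without PAD4 enzyme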
# The depositor's hits bear a star; x = not tested or not shown.
SMILES,LYPLA2 counter,PME-1 primary,PAD4 FP inh,LYPLA1 counter,Fam108B inh,GSTO1 counter,PAD4 FP conf
O=C(CSC1=NCCS1)Nc1nc2ccccc2s1,5.2,2.1,16.8*,2.6,-1.5,-1.4,10.5
c1ccc(-c2nc3ccccc3[nH]2)cc1,7.2,-2.6,-0.5,1.9,5.2,5.2,x
COC(=O)c1nnn(CC(=O)NC(=O)Nc2ccccc2)c1C(=O)OC,-2.4,4.5,0.3,0.0,-2.7,-1.4,x
COC(=O)Nc1ccc(SCC(=O)c2cccc([N+](=O)[O-])c2)cc1,5.8,8.0,25.8*,1.8,3.9,10.5,18.8*
Cc1cc([N+](=O)[O-])cc(/C=N\NC(=O)C2COc3ccccc3O2)c1O (stereo unspecified),12.7,4.7,6.1,4.7,2.5,11.1,x
O=C(Cn1nnc2ccccc21)NNC(=S)NC1CCCCC1,4.6,-0.1,5.0,1.7,-1.4,10.9,x
O=C(NCC(=O)N(c1ccc(F)cc1)C(C(=O)NC1CCCCC1)c1cccnc1)c1ccco1 (stereo unspecified),5.8,-1.7,-1.7,3.8,3.3,-2.3,x
CCOC(=O)c1ccc2nc(NC(=O)c3ccco3)sc2c1,-1.9,-12.1,1.4,-1.4,1.0,-10.6,x
O=C(Cn1sc2ccccc2c1=O)NC12CC3CC(CC(C3)C1)C2,-0.1,-0.8,16.4*,-5.6,-2.8,1.6,29.8*
COc1ccc(OC)c(N/C(C)=C/C(=O)c2ccncc2)c1,-4.6,-6.1,23.2*,-2.8,1.5,2.3,-4.5
CC(C)Oc1ccc(S(=O)(=O)N2CCCCC2)cc1NC(=O)CN1CCCC1c1cccs1 (stereo unspecified),-0.9,-7.4,-7.3,-5.1,x,x,x
COc1ccc(N(C(C)=O)S(=O)(=O)c2cc(OC)ccc2OC)cc1,-1.1,-1.6,1.4,3.1,-3.6,0.5,x
COc1ccc2nc(-c3ccccc3)cc(OC)c2c1,-5.0,-2.7,-5.0,1.0,-4.3,-4.8,x
CC(=O)Nc1ccc(SCC(=O)c2ccc(Br)s2)cc1,-2.8,-3.8,34.6*,-2.7,3.0,11.6,12.0
O=S1OC(c2ccccc2)c2cc(Cl)ccc21 (stereo unspecified),-1.5,-8.5,40.0*,1.9,-1.5,7.1,35.5*
CCOC(=O)N1CCC(N2C(=O)c3ccccc3C2Nc2cc(C)cc(C)c2)CC1 (stereo unspecified),1.7,24.5,1.4,2.5,-2.4,-3.2,x
CCOC(=O)c1c(CSC(=N)N)n(C)c2cc(Br)c(OC(C)=O)cc12,0.2,1.7,38.2*,-2.7,-1.8,-23.5,44.0*
CC(=O)c1ccc(NC(=O)CSc2ccc(-c3ccc(-n4cccn4)cc3)nn2)cc1,7.5,1.9,-1.8,-2.7,-0.1,-2.9,x
COc1ccc(OC)c2[nH]c(=O)c(CCNC(=O)CC(C)C)cc12,-2.2,3.5,49.9*,1.3,0.3,1.8,6.9
CCC(=O)N(Cc1cc(=O)[nH]c2ccccc12)c1ccccc1C,1.2,10.5,17.6*,0.2,0.3,-3.8,21.5*
CCOc1cc(N2CCOCC2)c(OCC)cc1NC(=O)COC(=O)c1c(CC)noc1C,x,x,0.3,x,x,x,x
COC(=O)CN1C(=O)N/C(=C/c2ccc(C)o2)C1=O,6.8,9.1,16.4*,5.3,11.9,12.9,2.3
COc1ccc(C)cc1Nc1n[n+](C)c(-c2c3ccccc3cc3ccccc23)s1,-1.3,1.3,51.1*,0.7,-4.2,7.5,9.8
O=C(c1cccnc1)N1N=C(c2cccs2)CC1c1ccc(F)cc1 (stereo unspecified),2.2,-2.8,-2.0,-1.8,0.0,-2.3,x
CCOC(=O)c1c(C)n(C)c2cc([N+](=O)[O-])c(O)c([N+](=O)[O-])c12,-1.0,-0.2,-3.7,0.6,-4.2,9.3,x
SMILES,LYPLA2 counter,PME-1 primary,PAD4 FP inh,LYPLA1 counter,Fam108B inh,GSTO1 counter,PAD4 FP conf
O=C(Cn1nc(Cc2ccncc2)c2ccccc2c1=O)N1CCc2ccccc2C1,1.9,7.0,-9.4,0.0,0.4,4.8,x
COc1ccc(CC(=O)NCc2ccc3c(c2)cc(C)n3C)cc1OC,-5.1,3.6,-6.6,-0.6,5.7,9.6,x
COCCCNC(=O)C[C@H]1C[C@H](C(=O)N2CCCCC2)[C@@]2(C)c3[nH]c4cc(-c5ccco5)ccc4c3CCN2C1=O,x,x,0.0,x,x,x,x
c1ccc2oc(C3=NNC(=NC4CC4)SC3)cc2c1,-4.2,-2.5,21.5*,-7.4,-2.5,-2.4,8.3
CC(=O)Nc1c2c3c(cccc3n(C)c1=O)C(=O)c1ccccc1-2,2.7,2.2,65.4*,4.1,3.0,16.8,30.7*
O=C(COc1ccc(S(=O)(=O)NCc2ccccc2)cc1Cl)NCc1ccccn1,15.0,4.1,-5.2,1.8,-1.0,-2.0,x
CC(=O)c1c(NC(=O)c2ccccc2)[nH]c(-c2ccccc2)nc1=S,-8.9,2.4,8.3,-6.1,1.3,-21.0,x
Cc1ccccc1C1NC(=O)Cc2ccccc21 (stereo unspecified),3.2,1.6,-0.8,0.8,1.3,5.8,x
Cc1ccc(S(=O)(=O)NC(=O)Nc2ccc(N(C)C)cc2)cc1,3.2,13.2,27.7*,1.9,10.2,87.4*,5.3
COc1ccccc1NC(=O)C1CCN(S(=O)(=O)c2cccs2)CC1,19.1,16.4,18.0*,6.1,x,x,4.5
COc1ccc(C(=O)Nc2nnc(Cc3ccc(OC)c(OC)c3)s2)c(OC)c1,-12.3,-2.2,22.2*,-12.4,-0.9,28.1,31.6*
CCOC(=O)CCc1c(C)nc(SCC(=O)O)c(C#N)c1C,-4.1,-1.4,-3.0,-6.3,-6.6,4.0,x
CC(C)=NNc1nc2c(c(=O)[nH]c(=O)n2C)n1CCc1ccccc1,8.1,-2.0,0.6,1.2,-0.6,33.0,x
COc1ccc(OC)c(CNC(=O)CCCc2cn(C)c3ccccc23)c1,3.0,1.4,0.5,2.2,-1.9,2.5,x
Cc1ccc2[nH]cc(C(=O)CN3CCN(C)CC3)c2c1,-0.5,-10.8,-3.4,-1.9,-0.5,17.6,x
O=C(NCCCNC(=O)c1ccccc1F)c1ccco1,-4.8,-3.5,36.6*,-2.6,-7.3,1.6,0.3
Cc1cc2c(cc1C)N(C(=O)CSc1nncn1C)C(C)(C)c1ssc(=S)c1-2,5.6,7.8,33.3*,1.8,0.1,-5.8,32.5*
O=C(CN1CCCCC1)Nc1ccc(C(F)(F)F)cc1Cl,-2.9,-6.3,18.1*,-0.5,-1.8,-2.5,-5.5
CC(C)(C)n1nnnc1C(c1cccs1)N(Cc1ccccc1)Cc1ccco1 (stereo unspecified),8.6,-1.4,0.4,3.4,-4.3,-3.4,x
Cc1ccc(NC(=O)C(C)N2CCOCC2)c(C(=O)c2ccccc2)c1 (stereo unspecified),5.7,-3.0,39.8*,3.8,2.6,2.3,1.8
CC1=NN(c2ccc(C)cc2C)C(=O)C1C(c1cccc(O)c1)C1C(=O)N(c2ccc(C)cc2C)N=C1C (stereo unspecified),0.4,-9.0,39.8*,0.5,1.7,55.0*,-1.4
c1cc2c(cc1C1=NNC(=NC3CC3)SC1)OCCO2,1.1,-0.2,40.9*,-0.3,-2.0,13.4,7.0
CCc1ccc(C(=O)/C=C2\Sc3ccccc3NC2=O)cc1,11.6,4.7,37.1*,1.9,2.7,0.3,41.6*
